Data from ChEMBL document CHEMBL2218924, “A broad activity screen in support of a chemogenomic map for kinase signalling research and drug discovery” (Biochem J, 2013).

Assays:
[1] = biological target: Death-associated protein kinase 1 (Homo sapiens) (UniProt P53355); settings: at 10 µM
[2] = biological target: Death-associated protein kinase 2 (Homo sapiens) (UniProt Q9UIK4); settings: at 1 µM
[3] = biological target: Death-associated protein kinase 2 (Homo sapiens) (UniProt Q9UIK4); settings: at 10 µM
[4] = biological target: T1, Serine/threonine-protein kinase DCLK2 (Homo sapiens) (UniProt Q8N568); settings: at 10 µM
T1 sequence (whole entry): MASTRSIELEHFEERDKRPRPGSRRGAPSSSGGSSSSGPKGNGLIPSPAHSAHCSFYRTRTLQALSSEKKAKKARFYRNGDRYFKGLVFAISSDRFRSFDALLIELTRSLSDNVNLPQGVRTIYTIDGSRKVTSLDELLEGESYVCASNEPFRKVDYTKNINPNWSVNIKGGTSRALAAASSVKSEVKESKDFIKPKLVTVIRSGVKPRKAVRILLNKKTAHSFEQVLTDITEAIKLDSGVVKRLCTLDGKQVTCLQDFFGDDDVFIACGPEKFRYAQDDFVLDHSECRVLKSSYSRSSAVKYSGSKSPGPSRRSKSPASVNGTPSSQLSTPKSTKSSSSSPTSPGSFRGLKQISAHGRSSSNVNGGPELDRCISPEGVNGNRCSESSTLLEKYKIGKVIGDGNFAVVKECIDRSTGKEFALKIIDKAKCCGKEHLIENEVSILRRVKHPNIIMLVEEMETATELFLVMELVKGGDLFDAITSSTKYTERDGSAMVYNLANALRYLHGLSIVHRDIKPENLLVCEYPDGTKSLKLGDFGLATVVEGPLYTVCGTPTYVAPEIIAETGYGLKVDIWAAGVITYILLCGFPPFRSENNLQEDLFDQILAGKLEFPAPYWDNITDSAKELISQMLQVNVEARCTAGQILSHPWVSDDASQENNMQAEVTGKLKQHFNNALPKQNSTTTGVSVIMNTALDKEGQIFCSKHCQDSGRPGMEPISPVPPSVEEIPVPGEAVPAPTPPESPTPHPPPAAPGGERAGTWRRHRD

[5] = biological target: T2, Discoidin domain-containing receptor 2 (Homo sapiens) (UniProt Q16832); settings: at 1 µM
T2 sequence (whole entry): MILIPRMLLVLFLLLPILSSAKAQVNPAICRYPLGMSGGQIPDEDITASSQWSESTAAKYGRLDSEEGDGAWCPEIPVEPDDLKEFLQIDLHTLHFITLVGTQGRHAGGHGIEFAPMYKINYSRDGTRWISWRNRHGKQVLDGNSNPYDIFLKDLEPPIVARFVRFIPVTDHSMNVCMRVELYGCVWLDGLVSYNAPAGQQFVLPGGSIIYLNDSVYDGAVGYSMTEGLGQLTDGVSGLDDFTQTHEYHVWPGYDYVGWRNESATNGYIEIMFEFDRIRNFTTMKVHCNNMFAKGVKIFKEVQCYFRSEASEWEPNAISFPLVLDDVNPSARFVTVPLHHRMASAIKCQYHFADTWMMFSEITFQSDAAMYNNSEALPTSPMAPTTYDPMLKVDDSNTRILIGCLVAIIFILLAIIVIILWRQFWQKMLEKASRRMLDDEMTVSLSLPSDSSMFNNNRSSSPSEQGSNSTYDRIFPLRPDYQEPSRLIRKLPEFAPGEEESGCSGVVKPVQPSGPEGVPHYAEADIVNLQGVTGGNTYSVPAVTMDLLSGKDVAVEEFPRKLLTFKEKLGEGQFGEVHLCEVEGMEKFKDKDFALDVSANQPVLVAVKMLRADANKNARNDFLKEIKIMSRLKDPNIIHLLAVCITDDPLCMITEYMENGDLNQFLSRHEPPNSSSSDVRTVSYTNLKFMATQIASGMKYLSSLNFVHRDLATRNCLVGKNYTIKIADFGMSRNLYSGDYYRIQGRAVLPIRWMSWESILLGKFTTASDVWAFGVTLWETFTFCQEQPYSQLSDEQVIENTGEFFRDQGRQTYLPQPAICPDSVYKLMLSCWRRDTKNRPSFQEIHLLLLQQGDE

[6] = biological target: T2, Discoidin domain-containing receptor 2 (Homo sapiens); settings: at 10 µM
[7] = biological target: T3, Serine/threonine-protein kinase 17A (Homo sapiens) (UniProt Q9UEE5); settings: at 1 µM
T3 sequence (whole entry): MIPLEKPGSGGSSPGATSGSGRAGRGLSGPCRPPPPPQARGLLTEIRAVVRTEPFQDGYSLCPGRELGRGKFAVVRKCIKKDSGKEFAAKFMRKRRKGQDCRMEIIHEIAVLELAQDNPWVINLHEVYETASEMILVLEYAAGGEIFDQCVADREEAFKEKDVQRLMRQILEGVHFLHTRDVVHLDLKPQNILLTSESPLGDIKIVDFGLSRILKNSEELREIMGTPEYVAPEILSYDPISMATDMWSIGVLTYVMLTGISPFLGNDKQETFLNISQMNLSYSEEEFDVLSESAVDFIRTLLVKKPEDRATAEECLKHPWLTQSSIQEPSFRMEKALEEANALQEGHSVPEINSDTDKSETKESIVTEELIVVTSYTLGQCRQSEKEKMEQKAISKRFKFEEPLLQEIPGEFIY

[8] = biological target: T3, Serine/threonine-protein kinase 17A (Homo sapiens); settings: at 10 µM
[9] = biological target: T4, Ephrin type-A receptor 1 (Homo sapiens) (UniProt P21709); settings: at 1 µM
T4 sequence (whole entry): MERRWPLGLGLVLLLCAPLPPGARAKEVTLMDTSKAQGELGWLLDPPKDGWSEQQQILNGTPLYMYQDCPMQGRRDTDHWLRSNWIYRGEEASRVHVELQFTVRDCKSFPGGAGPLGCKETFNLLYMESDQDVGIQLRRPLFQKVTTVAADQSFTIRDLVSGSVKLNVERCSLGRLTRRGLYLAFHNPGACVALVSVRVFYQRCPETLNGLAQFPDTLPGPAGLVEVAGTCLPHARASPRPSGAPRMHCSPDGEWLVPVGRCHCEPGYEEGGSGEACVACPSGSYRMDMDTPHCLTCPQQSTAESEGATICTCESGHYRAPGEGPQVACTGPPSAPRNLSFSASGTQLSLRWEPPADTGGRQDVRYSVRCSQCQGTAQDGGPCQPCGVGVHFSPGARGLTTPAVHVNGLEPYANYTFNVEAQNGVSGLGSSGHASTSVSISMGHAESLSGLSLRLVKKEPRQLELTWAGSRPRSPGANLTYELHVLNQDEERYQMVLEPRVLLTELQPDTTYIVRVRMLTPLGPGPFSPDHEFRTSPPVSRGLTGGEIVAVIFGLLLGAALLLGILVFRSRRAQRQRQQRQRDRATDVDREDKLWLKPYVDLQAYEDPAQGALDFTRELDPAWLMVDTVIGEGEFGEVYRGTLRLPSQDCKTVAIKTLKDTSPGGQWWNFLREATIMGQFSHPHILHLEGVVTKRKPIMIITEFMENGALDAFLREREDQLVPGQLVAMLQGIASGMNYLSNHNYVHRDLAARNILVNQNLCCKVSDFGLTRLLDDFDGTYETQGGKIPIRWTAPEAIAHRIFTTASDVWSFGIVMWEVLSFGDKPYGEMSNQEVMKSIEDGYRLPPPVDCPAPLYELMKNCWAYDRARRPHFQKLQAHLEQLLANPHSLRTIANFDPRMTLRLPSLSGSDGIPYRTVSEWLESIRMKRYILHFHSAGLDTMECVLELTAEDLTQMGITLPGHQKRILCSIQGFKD

[10] = biological target: T4, Ephrin type-A receptor 1 (Homo sapiens); settings: at 10 µM
[11] = biological target: Ephrin type-A receptor 2 (Homo sapiens) (UniProt P29317); settings: at 1 µM
Chain of Ephrin type-A receptor 2 (Homo sapiens) (P29317 whole entry): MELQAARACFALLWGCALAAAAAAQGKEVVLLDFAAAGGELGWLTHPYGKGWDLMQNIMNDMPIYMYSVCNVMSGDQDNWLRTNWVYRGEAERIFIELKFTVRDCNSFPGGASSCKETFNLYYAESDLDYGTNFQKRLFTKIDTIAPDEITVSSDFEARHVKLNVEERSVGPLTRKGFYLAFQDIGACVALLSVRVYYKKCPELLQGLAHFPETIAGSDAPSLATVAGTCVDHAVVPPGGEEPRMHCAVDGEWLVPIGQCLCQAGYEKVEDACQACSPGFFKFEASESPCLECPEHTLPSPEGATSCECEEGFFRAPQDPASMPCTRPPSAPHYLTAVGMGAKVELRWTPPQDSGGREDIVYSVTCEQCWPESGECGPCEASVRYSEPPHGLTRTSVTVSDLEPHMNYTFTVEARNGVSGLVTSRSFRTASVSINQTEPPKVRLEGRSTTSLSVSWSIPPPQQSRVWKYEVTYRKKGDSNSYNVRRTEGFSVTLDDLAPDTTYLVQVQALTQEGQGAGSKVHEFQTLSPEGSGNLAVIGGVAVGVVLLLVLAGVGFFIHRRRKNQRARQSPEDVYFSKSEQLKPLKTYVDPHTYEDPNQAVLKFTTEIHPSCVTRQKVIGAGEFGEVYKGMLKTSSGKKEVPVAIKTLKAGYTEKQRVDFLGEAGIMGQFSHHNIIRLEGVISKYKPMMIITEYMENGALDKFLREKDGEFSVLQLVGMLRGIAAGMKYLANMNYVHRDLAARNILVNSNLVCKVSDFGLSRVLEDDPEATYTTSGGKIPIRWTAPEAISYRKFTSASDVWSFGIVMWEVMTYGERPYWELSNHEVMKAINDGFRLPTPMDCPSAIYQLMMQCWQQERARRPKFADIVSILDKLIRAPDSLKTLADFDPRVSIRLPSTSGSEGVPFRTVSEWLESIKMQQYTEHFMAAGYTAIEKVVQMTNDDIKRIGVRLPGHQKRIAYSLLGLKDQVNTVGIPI

[12] = biological target: Ephrin type-A receptor 2 (Homo sapiens) (UniProt P29317); settings: at 10 µM
[13] = biological target: T1, Serine/threonine-protein kinase DCLK2 (Homo sapiens); settings: at 1 µM
[14] = biological target: T5, Myotonin-protein kinase (Homo sapiens) (UniProt Q09013); settings: at 10 µM
T5 sequence (whole entry): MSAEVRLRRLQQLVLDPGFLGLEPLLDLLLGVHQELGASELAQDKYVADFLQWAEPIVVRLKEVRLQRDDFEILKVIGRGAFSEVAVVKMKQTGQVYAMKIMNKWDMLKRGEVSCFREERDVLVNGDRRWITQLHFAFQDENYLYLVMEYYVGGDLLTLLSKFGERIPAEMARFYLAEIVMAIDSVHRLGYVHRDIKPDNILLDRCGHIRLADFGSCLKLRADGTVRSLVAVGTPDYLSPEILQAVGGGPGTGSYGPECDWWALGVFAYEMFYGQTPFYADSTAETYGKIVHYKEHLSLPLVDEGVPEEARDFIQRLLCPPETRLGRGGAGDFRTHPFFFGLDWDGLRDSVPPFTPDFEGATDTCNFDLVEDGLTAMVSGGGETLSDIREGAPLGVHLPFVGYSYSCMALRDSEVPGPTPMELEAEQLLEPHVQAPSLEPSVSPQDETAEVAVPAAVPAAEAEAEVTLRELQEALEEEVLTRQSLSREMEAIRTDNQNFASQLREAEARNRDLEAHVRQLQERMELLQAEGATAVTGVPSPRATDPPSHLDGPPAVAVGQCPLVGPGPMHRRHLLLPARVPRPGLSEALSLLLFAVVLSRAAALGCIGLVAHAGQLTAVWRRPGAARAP

[15] = biological target: T6, Dual specificity tyrosine-phosphorylation-regulated kinase 2 (Homo sapiens) (UniProt Q92630); settings: at 1 µM
T6 sequence (whole entry): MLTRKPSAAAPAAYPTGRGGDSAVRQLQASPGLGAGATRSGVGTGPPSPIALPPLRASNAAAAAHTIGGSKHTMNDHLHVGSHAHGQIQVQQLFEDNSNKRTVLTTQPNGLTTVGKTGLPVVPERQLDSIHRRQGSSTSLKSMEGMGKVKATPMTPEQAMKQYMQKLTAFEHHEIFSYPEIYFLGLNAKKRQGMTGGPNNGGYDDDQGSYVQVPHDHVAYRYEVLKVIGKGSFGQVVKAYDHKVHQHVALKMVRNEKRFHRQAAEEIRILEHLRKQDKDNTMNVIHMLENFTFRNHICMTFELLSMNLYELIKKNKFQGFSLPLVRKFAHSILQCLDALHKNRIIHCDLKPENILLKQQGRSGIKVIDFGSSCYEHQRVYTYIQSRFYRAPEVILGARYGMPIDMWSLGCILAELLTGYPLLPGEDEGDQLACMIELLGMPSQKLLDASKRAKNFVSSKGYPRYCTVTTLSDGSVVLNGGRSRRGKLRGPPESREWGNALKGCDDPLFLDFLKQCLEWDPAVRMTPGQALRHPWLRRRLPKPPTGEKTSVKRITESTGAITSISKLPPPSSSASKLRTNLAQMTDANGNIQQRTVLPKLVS

[16] = biological target: T6, Dual specificity tyrosine-phosphorylation-regulated kinase 2 (Homo sapiens); settings: at 10 µM
[17] = biological target: Epidermal growth factor receptor (Homo sapiens) (UniProt P00533); settings: at 1 µM
Chain of Epidermal growth factor receptor (Homo sapiens) (P00533 whole entry): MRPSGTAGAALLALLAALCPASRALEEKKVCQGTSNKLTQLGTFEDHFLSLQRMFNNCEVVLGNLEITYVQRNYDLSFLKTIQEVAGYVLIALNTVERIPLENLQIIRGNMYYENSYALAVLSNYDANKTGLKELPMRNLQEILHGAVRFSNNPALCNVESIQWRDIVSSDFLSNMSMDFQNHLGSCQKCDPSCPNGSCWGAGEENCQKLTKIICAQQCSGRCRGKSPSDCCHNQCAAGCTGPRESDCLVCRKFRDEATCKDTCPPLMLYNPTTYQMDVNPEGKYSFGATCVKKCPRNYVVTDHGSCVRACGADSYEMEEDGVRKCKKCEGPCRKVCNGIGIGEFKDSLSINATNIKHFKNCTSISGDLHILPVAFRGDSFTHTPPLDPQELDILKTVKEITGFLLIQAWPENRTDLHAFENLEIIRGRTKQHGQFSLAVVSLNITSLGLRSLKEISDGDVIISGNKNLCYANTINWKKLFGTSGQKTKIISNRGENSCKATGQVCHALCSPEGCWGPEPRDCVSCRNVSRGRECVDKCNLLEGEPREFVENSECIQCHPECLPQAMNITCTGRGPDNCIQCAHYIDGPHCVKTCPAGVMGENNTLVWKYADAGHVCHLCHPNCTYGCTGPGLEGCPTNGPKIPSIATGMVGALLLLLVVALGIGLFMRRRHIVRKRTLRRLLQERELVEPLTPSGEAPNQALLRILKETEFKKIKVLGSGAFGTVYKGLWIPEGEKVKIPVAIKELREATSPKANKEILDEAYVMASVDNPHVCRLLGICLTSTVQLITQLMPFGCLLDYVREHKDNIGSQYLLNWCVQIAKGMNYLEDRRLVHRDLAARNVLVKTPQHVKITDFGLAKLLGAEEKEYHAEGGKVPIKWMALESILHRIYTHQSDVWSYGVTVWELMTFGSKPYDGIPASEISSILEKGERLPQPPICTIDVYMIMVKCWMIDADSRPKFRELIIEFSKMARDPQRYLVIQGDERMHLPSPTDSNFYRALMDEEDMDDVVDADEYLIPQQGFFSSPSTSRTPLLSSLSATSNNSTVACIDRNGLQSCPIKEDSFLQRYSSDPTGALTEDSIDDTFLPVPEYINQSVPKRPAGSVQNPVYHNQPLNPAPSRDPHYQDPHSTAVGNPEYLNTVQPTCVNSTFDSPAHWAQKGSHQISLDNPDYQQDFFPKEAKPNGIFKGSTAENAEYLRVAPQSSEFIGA

[18] = biological target: T7, Ephrin type-A receptor 3 (Homo sapiens) (UniProt P29320); settings: at 1 µM
T7 sequence (whole entry): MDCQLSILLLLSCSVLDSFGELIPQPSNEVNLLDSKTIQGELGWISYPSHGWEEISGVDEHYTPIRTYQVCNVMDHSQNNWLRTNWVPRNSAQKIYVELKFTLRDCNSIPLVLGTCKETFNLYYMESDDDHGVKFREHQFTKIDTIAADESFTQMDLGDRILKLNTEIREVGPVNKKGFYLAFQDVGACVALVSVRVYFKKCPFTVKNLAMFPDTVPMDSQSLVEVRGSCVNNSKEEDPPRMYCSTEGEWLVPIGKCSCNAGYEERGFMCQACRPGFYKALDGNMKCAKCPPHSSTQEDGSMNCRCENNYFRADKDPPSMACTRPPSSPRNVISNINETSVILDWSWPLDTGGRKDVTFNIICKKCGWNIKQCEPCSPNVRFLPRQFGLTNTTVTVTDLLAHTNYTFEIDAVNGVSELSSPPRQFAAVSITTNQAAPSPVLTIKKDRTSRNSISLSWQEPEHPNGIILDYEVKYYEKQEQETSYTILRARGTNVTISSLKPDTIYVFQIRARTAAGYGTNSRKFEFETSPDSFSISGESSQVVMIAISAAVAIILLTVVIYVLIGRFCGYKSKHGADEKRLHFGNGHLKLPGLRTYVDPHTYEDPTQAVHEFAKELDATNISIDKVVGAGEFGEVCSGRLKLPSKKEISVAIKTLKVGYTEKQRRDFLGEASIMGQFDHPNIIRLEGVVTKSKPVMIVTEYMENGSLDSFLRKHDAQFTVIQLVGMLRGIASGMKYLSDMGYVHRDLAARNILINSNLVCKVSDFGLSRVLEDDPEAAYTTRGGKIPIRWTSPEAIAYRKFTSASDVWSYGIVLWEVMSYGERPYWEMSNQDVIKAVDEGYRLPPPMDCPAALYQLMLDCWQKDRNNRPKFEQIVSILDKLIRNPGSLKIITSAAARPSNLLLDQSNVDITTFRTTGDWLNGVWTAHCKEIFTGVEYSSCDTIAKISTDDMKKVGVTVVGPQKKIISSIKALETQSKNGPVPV

[19] = biological target: T5, Myotonin-protein kinase (Homo sapiens); settings: at 1 µM

Chain of Death-associated protein kinase 2 (Homo sapiens) (Q9UIK4 whole entry, looked up): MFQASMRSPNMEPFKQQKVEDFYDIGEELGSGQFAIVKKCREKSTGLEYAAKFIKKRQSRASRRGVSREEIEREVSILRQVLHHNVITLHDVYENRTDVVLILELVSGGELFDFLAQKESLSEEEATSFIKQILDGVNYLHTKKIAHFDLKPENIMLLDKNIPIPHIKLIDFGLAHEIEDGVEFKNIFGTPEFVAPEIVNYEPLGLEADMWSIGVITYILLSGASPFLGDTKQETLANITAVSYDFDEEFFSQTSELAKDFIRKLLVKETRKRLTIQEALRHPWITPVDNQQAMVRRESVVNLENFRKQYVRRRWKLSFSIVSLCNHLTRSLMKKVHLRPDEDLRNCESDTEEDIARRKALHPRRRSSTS
Chain of Death-associated protein kinase 1 (Homo sapiens) (P53355 whole entry, looked up): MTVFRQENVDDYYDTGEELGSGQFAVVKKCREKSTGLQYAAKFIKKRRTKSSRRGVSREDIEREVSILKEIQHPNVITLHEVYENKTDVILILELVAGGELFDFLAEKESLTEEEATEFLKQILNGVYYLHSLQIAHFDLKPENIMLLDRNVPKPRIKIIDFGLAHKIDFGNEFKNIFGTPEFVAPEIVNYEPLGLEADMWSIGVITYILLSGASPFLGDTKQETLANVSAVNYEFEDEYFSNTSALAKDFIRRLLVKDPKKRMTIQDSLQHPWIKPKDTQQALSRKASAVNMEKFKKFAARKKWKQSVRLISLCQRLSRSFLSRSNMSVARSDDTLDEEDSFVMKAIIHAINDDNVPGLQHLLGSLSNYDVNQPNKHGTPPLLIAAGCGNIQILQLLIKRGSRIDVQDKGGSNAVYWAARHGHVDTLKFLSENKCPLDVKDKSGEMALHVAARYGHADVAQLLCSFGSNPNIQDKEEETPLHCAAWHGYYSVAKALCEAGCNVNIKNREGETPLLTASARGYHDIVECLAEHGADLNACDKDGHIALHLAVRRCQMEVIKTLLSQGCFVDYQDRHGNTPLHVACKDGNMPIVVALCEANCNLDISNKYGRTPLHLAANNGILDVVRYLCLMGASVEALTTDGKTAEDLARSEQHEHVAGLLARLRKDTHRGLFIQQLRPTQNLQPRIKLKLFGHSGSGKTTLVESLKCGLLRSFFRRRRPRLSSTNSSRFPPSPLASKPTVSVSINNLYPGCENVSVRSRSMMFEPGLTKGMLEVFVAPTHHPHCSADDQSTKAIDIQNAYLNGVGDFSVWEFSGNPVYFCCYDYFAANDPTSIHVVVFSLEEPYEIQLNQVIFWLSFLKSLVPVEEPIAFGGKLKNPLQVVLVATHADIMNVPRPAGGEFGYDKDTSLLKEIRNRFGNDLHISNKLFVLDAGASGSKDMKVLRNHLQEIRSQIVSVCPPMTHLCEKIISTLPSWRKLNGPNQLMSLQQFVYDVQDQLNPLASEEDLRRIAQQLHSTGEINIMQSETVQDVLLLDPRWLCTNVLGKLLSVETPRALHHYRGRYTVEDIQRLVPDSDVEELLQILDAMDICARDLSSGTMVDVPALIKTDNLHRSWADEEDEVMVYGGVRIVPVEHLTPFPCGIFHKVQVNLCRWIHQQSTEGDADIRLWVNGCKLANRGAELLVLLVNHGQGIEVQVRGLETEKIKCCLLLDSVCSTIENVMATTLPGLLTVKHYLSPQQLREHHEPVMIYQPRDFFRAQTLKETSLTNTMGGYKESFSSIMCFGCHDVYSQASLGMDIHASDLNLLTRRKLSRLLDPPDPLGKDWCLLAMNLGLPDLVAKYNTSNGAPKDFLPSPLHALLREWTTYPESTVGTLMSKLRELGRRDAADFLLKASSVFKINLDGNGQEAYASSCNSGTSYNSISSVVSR

Structure (SMILES)	residual activity [1]	residual activity [2]	residual activity [3]	residual activity [4]	residual activity [5]	residual activity [6]	residual activity [7]	residual activity [8]	residual activity [9]	residual activity [10]	residual activity [11]	residual activity [12]	residual activity [13]	residual activity [14]	residual activity [15]	residual activity [16]	residual activity [17]	residual activity [18]	residual activity [19]
CCN(CC)C(=O)c1ccc(Nc2nc(OCC3CCCCC3)c3nc[nH]c3n2)cc1	54%	96%	68%	99%	93%	66%	23%	4%	60%	8%	77%	42%							
CO[C@@H]1[C@H](N(C)C(=O)c2ccccc2)C[C@H]2O[C@]1(C)n1c3ccccc3c3c4c(c5c6ccccc6n2c5c31)C(=O)NC4	72%	71%	54%	38%	106%	69%	16%	9%	87%	81%	97%	95%	75%	90%	90%	88%	101%	97%	
CN(C)CCCn1cc(C2=C(c3c[nH]c4ccccc34)C(=O)NC2=O)c2ccccc21	75%	72%	33%	88%	113%	82%	108%	46%		37%	102%	68%		25%				109%	31%
Cc1cc(Nc2nc(-c3ccccc3)nc3ccccc23)n[nH]1	17%	56%	11%	69%	71%	41%	42%	14%	36%	18%	75%	43%	99%	79%		41%		54%	111%
